From PubChem BioAssay AID2717 (Broad Institute, 2010) come the findings set out here.

Each structure is given as a SMILES string. Out of some 300,000 compounds screened, about 3,200 (1.1%) were called active. What follows is part of a selection rich in actives, with near analogues and random picks from the rest. Values without a mark were called inactive. Rule as the data show it: active = inhibition above about 75%; inconclusive = no clear call, values can overlap the other calls; inactive = below that; tested in HMLE shEcad cells.

The assay is described as follows: growth suppression of cancer stem-like cells – cell-based, luminescence, primary screen (AID 2717). The following applies: cancer stem cell-like cells viability, at 7.5 µM, active compounds read high.
As usually defined, the inhibition is the drop in the measured response relative to a control, in per cent. As to `COC(=O)c1ccc(C)c(NC(=O)Cn2c(C)csc2=O)c1`, the inhibition is 13.1%.

Consider `O=C(Nc1cccc(S(=O)(=O)NC2=NCCC2)c1)c1ccc(F)cc1F`, for which the inhibition was 17.5%. On to `O=C(CCc1ccccc1)Nc1ncc([N+](=O)[O-])s1`, for which the inhibition is 23.5%. Next, `N#Cc1c(-c2ccccc2)nc(SCc2ccc([N+](=O)[O-])cc2)[nH]c1=O`: 3.97%; `COC(=O)C1=C(C)N(Cc2ccccc2)C(=NCCCOC(C)C)N[C@H]1c1ccccc1`: 0.115%; `Cc1ccc(Nc2c3c(nc4ccccc24)CCC3)cc1`: 2.02%. Next, `N#Cc1c(-c2ccccc2)nc(SCc2cccc(C(F)(F)F)c2)[nH]c1=O`: 105% (active); `Oc1c(Cl)cc(Cl)c(Cl)c1Cc1c(O)c(Cl)cc(Cl)c1Cl`: 99.3% (active). Consider `O=C(Nc1cn(-c2ccccc2)nc1-c1ccccc1)c1ccccc1`, for which the inhibition is -3.4%.

On to `CC(=O)NC(CC(=O)Nc1ccc(S(=O)(=O)N2CCOCC2)cc1)c1ccccc1` (stereo not given), for which the inhibition is -4.54%.

As for `Cc1cccc(OCC(=O)OCC(=O)Nc2ccc(Cl)cn2)c1`, the inhibition is 0.766%. The same measure for `C=CCC[C@H](Cc1ccc(F)cc1)C(=O)OC[C@H](C)NC(=O)[C@H](CC=C)CC(=O)N(CCO)Cc1ccccc1`: -9.39%; for `COc1ccc2c(c1)[C@H]1[C@H](CO2)[C@H](c2ccccc2)[C@]2(C)C(=O)Nc3cc(F)c(F)cc3C(=O)N12`: 21.6%; for `COc1ccc(NC(=O)COC(=O)c2ccc(NS(=O)(=O)/C=C/c3ccccc3)cc2)cc1`: -2.32%. For `COc1cc(OC)cc(C(=O)N[C@H](C(=O)NNC(=O)c2ccc(Br)cc2)C(C)C)c1`, the inhibition was -10.3%.

Take `COc1ccc(-c2cc(C(F)(F)F)nc(NCc3cccnc3)n2)cc1`: the inhibition was 32.4%. Turning to `C=C(C)COc1ccc(-c2n[nH]c(C)c2-c2ccccc2OC)c(O)c1`, the inhibition was 102% (active).

As for `COc1ccc(CCNc2nc(-c3cccc(NC(C)=O)c3)cs2)cc1OC`, the inhibition was -2.96%.

On to `Cc1ccccc1SCC(=O)OCC(=O)N1CC(=O)Nc2ccccc21`, for which the inhibition is -8.14%.

With `O=C(CC1NCCc2ccccc21)Nc1cccc(Cl)c1` (stereo not given), the inhibition is 7.22%. Consider `O=C(CC1SCCNC1=O)Nc1ccc(Cl)c(Cl)c1` (stereo not given), for which the inhibition is -15.9%. Next, `Cc1c(O)c(C)c2c(c1O)C(=O)C[C@@H](c1ccccc1)O2`: 1.32%; `C[C@H](NS(=O)(=O)c1ccc(Cl)cc1)C(=O)OCC(=O)N1CCOCC1`: 17.5%; `CCn1nnc2cc(C(=O)Nc3ccc(C(=O)OC(C)C)cc3)ccc21`: -0.631%.

Take `COc1cccc(-c2ccc3c(c2)S(=O)(=O)c2cccc(C(=O)O)c2C3=O)c1OC`: the inhibition is 7.27%. With `COc1ccc(CNC(=O)COC(=O)c2sccc2C)cc1OC`, the inhibition was 0.384%.

Consider `CC1(C)C=Cc2c(ccc3c2OC[C@@H](c2ccc(O)cc2O)C3)O1`, for which the inhibition is 90% (active).

As for `Cc1cccc(NC(=O)CN2CCN(C(=O)C3CCN(C(=O)/C=C/c4ccccc4)CC3)CC2)c1C`, the inhibition was -8.71%. For the compound `Cc1sc2ncnc(N3CCC(C(=O)Nc4ccc(F)cc4Cl)CC3)c2c1C`, the inhibition was 4.03%. In the case of `COc1ccc(Br)cc1C(=O)NC(=S)Nc1cc(-c2nc3ccccc3[nH]2)ccc1C`, the inhibition was 86.6% (active). On to `COc1ccc(C2(c3ccc(OC)cc3)NC(=O)N(CC(=O)Nc3cc(C)on3)C2=O)cc1`, for which the inhibition is -19.5%. On to `Oc1ccc(/C=N/Nc2nc(-c3ccccc3F)nc3ccccc23)c(O)c1`, for which the inhibition is 123% (active). `O=C(COC(=O)c1cc(S(=O)(=O)N2CCOCC2)ccc1F)NC1CC1`: the inhibition is -6.89%. As to `O=C(COC(=O)c1ccc(F)cc1)NCC1COc2ccccc2O1` (stereo not given), the inhibition is -14.2%. As for `NC(=O)CC(NC(=O)Cc1ccc(Br)cc1)c1ccc(NC2CC3CCC2C3)c([N+](=O)[O-])c1` (stereo not given), the inhibition was 85% (active). As for `O=C(CCNC(=O)c1ccc(Cl)cc1)NC1CCCc2ccccc21` (stereo not given), the inhibition is 27%.

Regarding `CC1CCCCC1NC(=O)Cn1c(=O)cnc2ccccc21` (stereo not given), the inhibition was 0.34%. The same measure for `CCOC(=O)[C@H]1[C@H]2COc3cc(OC)ccc3[C@@H]2N2C(=O)CN(Cc3ccc(Cl)cc3)C(=O)[C@@]12C`: -21.1%. As to `O=C(/C=C/c1ccccc1[N+](=O)[O-])OCC(=O)N1CCCC1`, the inhibition is -16.9%. On to `CN(CC(=O)Nc1ccc(OC(F)F)cc1)S(=O)(=O)/C=C/c1ccccc1`, for which the inhibition is 7.09%. Next, `Oc1ccccc1N1CCN(c2ncnc3sc(-c4ccccc4)cc23)CC1`: 80.7% (active). For `CC(C)(C)OC(=O)NCCCCCNC(=O)c1[nH]cnc1C(=O)Nc1nccs1`, the inhibition is 0.813%. For `COc1ccc(CNc2nc(NCc3ccc(OC)cc3)c3ncn(C4CCCC4)c3n2)cc1`, the inhibition was 62.8%. Next, `COc1ccccc1NS(=O)(=O)c1ccc(C)c(C(=O)NNC(=O)c2csc(N3CCOCC3)n2)c1`: -11.7%; `COc1cc(/C=C(\C#N)c2nc3ccccc3[nH]2)ccc1O`: 33.3%; `COc1ccc(-c2c(-c3cc(OC)cc(OC)c3)n(C)c3ccc(-c4ccn[nH]4)cc23)cc1`: 109% (active).

As for `O=c1c(-c2cccc(Cl)c2)c[nH]n1-c1ccccc1`, the inhibition is 6.17%. `CC(=O)Oc1ccccc1C(=O)Nc1ncc([N+](=O)[O-])s1`: the inhibition is 76.2% (active). Next, `CCOC(=O)N1CCN(C(c2cccnc2)c2ccc3cccnc3c2O)CC1` (stereo not given): 30.6%; `Cc1ccc(S(=O)(=O)N2[C@@H](c3cccc4ccccc34)C(C(=O)O)=C[C@H]2C(C)(C)C)cc1`: 11.1%.

For the compound `COc1ccc(/C=C(\C#N)c2c[nH]c3ccccc23)cc1`, the inhibition is 102% (active).

Take `CC(=O)Nc1ccc(C(=O)/C=C/c2ccc[nH]2)cc1`: the inhibition is -8.94%.

With `CCC(=O)/C(=C(/O)c1ccccc1)c1nc2ccccc2[nH]1`, the inhibition was -8.67%. As for `CCOc1ncccc1C(=O)Nc1ccc2c(c1)OCCO2`, the inhibition was -12.8%. For the compound `CCN(C(=O)CSc1cccc[n+]1[O-])c1ccccc1`, the inhibition is 7%. Take `Cc1ccc(OCc2nc3ccccc3n2C)cc1`: the inhibition was -4.74%.

Turning to `C[C@H]1CN([C@@H](C)CO)C(=O)Cc2cc(NC(=O)Cc3ccccc3)ccc2O[C@H]1CN(C)S(=O)(=O)c1cccs1`, the inhibition was -17%. Regarding `O=C(Nc1cccc(C(F)(F)F)c1)c1ccc(N2CCNCC2)c([N+](=O)[O-])c1`, the inhibition is -16.4%. On to `O=C(CN1C(=O)c2ccccc2C1=O)NCc1ccc(C(=O)O)cc1`, for which the inhibition was 12.4%.

For `COc1cc(SC#N)ccc1N=Cc1c(C)[nH]n(-c2ccc(C)cc2)c1=O`, the inhibition is 84.4% (active).

`Cc1ccc(S(=O)(=O)N2CCN(C(=O)CN3C(=O)NC(C)(c4ccc(Cl)cc4)C3=O)CC2)c(C)c1` (stereo not given): the inhibition is 3.13%. Consider `CCN(C[C@H]1N[C@@](CC)(C(=O)OC)[C@H]2C(=O)N(Cc3ccccc3)C(=O)[C@@H]12)S(=O)(=O)c1ccc(C(F)(F)F)cc1`, for which the inhibition is 44.8%.

Regarding `CCCCOc1ccc(C(=O)NCC(=O)OCC(=O)c2c(N)n(C)c(=O)n(C)c2=O)cc1`, the inhibition is 11.8%. The same measure for `COc1cccc(/C=C2\C=C(c3ccc(C)cc3)OC2=O)c1OC(C)=O`: -0.631%; for `O=C(Cc1cccc2ccccc12)NNC(=O)Nc1ccc(Cl)cc1`: 8.44%. For `O=C(CN1C(=O)NC2(CCCCCC2)C1=O)Nc1ccc([N+](=O)[O-])cc1`, the inhibition is -18.6%. With `CN(C(=O)COC(=O)CCCc1c[nH]c2ccccc12)c1c(N)n(Cc2ccccc2)c(=O)[nH]c1=O`, the inhibition was -11.7%.

For `CN(CC(=O)NC1CCN(Cc2ccccc2)CC1)S(=O)(=O)c1ccc(Cl)s1`, the inhibition is -6.54%. Consider `COC(=O)/C=C\C(=O)Nc1cccc([N+](=O)[O-])c1`, for which the inhibition was 88.5% (active).

Regarding `CCOc1ccccc1Nc1ccc2nonc2c1[N+](=O)[O-]`, the inhibition is -3.74%. `Cc1ccc(CCC(=O)Nc2ncc(Cc3cc(Cl)ccc3Cl)s2)o1`: the inhibition is 86.2% (active).

`O=C(NCCN1CCOCC1)c1ccc(/C=C2\Sc3ccccc3N(Cc3ccc(F)cc3)C2=O)cc1`: the inhibition is 33.7%. In the case of `O=C(N/N=C/c1ccc(O)c2ccccc12)c1cccnc1`, the inhibition is 8.51%. As to `CCC(C)(C)c1ccc(Oc2ccc(NC(=O)COC(=O)C3=COCCO3)cc2)cc1`, the inhibition is 103% (active).

Regarding `O=C(Nc1cccc(S(=O)(=O)N2CCCCC2)c1)c1cncc(Br)c1`, the inhibition is -3.28%. On to `CC1CCCCC12NC(=O)N(CC(=O)N1CCN(c3ccccc3)CC1)C2=O` (stereo not given), for which the inhibition was -3.2%.

With `CC(C)(C)OC(=O)C[C@@H]1C/C=C\C[C@@H](CC(=O)N[C@H](CO)Cc2ccccc2)C(=O)NC[C@@H](c2ccccc2)OC1=O`, the inhibition was 0.463%. The same measure for `O=C(CSc1ccc(-c2ccc(Br)cc2)nn1)NCC1CCCO1` (stereo not given): 1.96%. Next, `COc1cc(OC)cc(C(=O)NCC(=O)OCC(=O)NC(C)CCc2ccccc2)c1` (stereo not given): -13.2%; `CC(OC(=O)c1cc2ccccc2[nH]1)C(=O)N(C)c1ccccc1` (stereo not given): -15.8%; `O=C(Cc1ccc(Cl)c(Cl)c1)Nc1ccc(SC(F)F)cc1`: 75.2% (active).

`O=[N+]([O-])c1ccc(N=Cc2c(O)ccc3ccccc23)cc1`: the inhibition is 12.2%. On to `COc1cc(S(=O)(=O)N2CCN(C(=O)C3CC3)CC2)ccc1NC(C)=O`, for which the inhibition is 1.76%. As to `Cc1cc(C)cc(NS(=O)(=O)c2ccc(Oc3ncc(C(F)(F)F)cc3Cl)cc2)c1`, the inhibition was 118% (active). As to `COc1ccc(NS(=O)(=O)c2cc(NC(=O)c3ccc(S(=O)(=O)N(C)C)cc3)ccc2N2CCOCC2)cc1`, the inhibition was -5.14%. Next, `O=C(Cc1nc2ccccc2[nH]c1=O)c1ccc(Cl)cc1`: -22.9%; `O=C(COC(=O)c1ccc([N+](=O)[O-])o1)NC12CC3CC(CC(C3)C1)C2`: -15.4%. As for `C[C@H](CO)N1C[C@H](C)[C@H](CN(C)C(=O)Nc2ccc(C(F)(F)F)cc2)Oc2c(NC(=O)c3ccncc3)cccc2C1=O`, the inhibition was 6.77%. For the compound `Cc1ccc(C(=O)Nc2nc3ccc(Cl)cc3s2)o1`, the inhibition was 18.8%. The same measure for `COc1ccc2sc(-c3ccc(N(C)C)cc3)c(C#CCO)c2c1`: 113% (active).
